The source of these data is PMC7862700, “An all-to-all approach to the identification of sequence-specific readers for epigenetic DNA modifications on cytosine”.

What all share (assay): DAPPL (digital affinity profiling via proximity ligation, sequencing); 10 mM Tris-HCl pH 7.5, 50 mM NaCl, 1 mM DTT, 4% glycerol, room temperature, 30 min; GST-TFs on glutathione beads, 16-mer random dsDNA library, 0.1% formaldehyde crosslink after washing; high values mean tight binding
Holding throughout (settings): protein: recombinant; tags: N-terminal GST; dsDNA, one strand shown

For one experiment, the target named is T1, FLI1 (Homo sapiens, UniProt Q01543 1-452).
T1 sequence: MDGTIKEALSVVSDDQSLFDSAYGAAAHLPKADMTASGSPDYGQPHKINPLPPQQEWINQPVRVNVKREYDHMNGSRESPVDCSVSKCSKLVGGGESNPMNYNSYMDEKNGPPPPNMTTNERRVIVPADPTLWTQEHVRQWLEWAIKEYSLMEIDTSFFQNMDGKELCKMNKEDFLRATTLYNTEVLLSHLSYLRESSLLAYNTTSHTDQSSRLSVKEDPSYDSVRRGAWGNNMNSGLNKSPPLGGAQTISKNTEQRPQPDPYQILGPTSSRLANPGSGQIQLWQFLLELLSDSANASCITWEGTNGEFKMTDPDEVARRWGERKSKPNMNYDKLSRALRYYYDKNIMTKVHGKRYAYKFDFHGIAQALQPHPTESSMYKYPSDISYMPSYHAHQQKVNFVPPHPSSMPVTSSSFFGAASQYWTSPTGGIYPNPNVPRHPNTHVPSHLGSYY
Summed up:
(§1)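 Pools of DNA-barcoded human transcription factors, expressed in yeast as GST fusions on glutathione beads and combined with a tag-only sample, were incubated with 200 nmole of a 16-mer random double-stranded DNA library. Incubation took 30 min at room temperature in Tris/NaCl/DTT/glycerol buffer and was followed by washing, 0.1% formaldehyde crosslinking, proximity ligation (BsaI/T4 ligase, 1 h, 37 °C), PCR amplification and sequencing on an Illumina NextSeq500. Binding signal is the ratio of a hexamer's read frequency for a factor to its frequency for the tag-only sample.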

Another experiment concerns the target T2, ELK1 (Homo sapiens, UniProt P19419 1-428).
T2 sequence: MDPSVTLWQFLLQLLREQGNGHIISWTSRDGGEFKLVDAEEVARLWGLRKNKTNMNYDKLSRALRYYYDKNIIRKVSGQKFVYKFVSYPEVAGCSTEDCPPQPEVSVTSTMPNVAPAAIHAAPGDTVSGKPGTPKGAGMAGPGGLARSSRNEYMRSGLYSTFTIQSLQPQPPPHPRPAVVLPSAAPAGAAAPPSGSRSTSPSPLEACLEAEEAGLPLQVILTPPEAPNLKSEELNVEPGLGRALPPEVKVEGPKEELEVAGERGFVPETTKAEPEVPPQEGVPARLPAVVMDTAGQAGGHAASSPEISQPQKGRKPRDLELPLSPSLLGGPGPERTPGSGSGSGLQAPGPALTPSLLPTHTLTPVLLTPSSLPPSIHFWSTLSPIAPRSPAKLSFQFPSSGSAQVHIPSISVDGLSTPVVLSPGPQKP
The essentials: as §1

Another experiment has as its target T3, GABPA (Homo sapiens, UniProt Q06546 1-454).
T3 sequence: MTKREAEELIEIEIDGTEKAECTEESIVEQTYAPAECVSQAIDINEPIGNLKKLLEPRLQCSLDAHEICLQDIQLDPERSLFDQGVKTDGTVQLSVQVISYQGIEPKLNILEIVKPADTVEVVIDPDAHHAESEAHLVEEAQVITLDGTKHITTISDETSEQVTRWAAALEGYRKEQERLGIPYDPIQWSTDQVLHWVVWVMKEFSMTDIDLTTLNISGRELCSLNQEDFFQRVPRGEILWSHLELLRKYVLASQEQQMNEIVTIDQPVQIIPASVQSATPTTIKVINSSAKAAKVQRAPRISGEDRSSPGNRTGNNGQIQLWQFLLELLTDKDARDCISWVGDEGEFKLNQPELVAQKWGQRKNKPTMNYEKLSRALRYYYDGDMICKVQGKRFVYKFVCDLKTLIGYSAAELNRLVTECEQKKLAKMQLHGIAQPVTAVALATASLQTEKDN
The essentials: as §1

In the next experiment the target is T4, ERG (Homo sapiens, UniProt P11308 1-479).
T4 sequence: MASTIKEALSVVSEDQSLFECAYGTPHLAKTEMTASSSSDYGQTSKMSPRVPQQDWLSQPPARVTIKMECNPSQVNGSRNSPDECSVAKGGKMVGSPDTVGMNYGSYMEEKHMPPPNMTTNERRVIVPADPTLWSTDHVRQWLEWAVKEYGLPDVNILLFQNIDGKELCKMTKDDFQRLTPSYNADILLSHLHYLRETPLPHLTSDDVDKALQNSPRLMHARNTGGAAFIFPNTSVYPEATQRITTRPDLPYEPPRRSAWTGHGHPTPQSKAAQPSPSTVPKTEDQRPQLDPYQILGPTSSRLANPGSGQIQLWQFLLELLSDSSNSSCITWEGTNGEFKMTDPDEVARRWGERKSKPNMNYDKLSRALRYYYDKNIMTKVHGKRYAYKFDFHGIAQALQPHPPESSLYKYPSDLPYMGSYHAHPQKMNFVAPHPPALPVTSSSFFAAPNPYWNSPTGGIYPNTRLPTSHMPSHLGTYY
The essentials: as §1

The target of another experiment is ELF1 (Homo sapiens, UniProt P32519 1-619). Summed up: as §1
Sequence of ELF1 (P32519 whole entry): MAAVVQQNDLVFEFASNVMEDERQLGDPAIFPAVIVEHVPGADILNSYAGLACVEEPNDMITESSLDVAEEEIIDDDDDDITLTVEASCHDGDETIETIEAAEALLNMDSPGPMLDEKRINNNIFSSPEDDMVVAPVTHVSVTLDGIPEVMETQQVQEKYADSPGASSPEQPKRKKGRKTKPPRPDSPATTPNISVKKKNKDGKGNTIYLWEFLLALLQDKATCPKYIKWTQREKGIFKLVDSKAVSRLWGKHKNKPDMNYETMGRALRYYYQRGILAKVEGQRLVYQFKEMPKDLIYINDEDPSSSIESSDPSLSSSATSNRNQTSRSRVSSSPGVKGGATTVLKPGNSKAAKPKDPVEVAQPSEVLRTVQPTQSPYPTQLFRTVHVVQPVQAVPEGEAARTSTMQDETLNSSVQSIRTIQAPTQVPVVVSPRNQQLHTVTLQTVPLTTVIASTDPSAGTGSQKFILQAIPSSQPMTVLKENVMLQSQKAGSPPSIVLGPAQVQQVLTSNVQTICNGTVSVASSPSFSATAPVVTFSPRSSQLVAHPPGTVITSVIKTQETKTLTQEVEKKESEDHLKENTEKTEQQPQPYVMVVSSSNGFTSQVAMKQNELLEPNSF
The target of the next experiment is T5, EHF (Homo sapiens, UniProt Q9NZC4 1-300).
T5 sequence: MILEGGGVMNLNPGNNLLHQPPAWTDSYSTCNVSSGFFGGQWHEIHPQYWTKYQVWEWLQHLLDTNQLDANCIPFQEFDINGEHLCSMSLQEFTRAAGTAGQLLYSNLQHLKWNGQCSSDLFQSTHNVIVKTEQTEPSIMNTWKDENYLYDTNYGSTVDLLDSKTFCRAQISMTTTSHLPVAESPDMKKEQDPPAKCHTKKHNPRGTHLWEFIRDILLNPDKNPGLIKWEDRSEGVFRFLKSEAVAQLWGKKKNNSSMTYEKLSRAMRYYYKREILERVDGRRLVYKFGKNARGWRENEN
The essentials:
as §1

Another experiment has as its target SPI1 (Homo sapiens, UniProt P17947 1-270). The essentials: as §1
A further experiment concerns the target SPIB (Homo sapiens, UniProt Q01892 1-262). Summed up:
as §1

A further experiment concerns the target T6, FEV (Homo sapiens, UniProt Q99581 1-238).
T6 sequence: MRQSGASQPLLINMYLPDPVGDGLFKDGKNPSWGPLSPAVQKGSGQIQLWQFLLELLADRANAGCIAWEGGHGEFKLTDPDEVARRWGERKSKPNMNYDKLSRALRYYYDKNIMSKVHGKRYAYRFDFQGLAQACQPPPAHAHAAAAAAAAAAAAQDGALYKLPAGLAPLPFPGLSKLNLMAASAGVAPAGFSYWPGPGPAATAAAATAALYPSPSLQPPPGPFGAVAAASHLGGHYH
Summed up:
as §1

For a further experiment, the target named is ETV5 (Homo sapiens, UniProt P41161 1-510). Summed up:
as §1

The target in another experiment is T7, SPIC (Homo sapiens, UniProt Q8N5J4 1-248).
T7 sequence: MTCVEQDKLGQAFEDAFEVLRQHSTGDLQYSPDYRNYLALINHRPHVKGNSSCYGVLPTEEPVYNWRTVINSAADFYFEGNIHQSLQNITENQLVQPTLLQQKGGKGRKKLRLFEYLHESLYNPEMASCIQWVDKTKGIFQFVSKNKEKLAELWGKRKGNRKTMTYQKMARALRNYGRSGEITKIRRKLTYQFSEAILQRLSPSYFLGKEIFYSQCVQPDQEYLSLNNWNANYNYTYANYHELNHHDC
Summed up: as §1

The next experiment deals with ELF4 (Homo sapiens, UniProt Q99607 1-663). The essentials: as §1
Sequence of ELF4 (Q99607 whole entry): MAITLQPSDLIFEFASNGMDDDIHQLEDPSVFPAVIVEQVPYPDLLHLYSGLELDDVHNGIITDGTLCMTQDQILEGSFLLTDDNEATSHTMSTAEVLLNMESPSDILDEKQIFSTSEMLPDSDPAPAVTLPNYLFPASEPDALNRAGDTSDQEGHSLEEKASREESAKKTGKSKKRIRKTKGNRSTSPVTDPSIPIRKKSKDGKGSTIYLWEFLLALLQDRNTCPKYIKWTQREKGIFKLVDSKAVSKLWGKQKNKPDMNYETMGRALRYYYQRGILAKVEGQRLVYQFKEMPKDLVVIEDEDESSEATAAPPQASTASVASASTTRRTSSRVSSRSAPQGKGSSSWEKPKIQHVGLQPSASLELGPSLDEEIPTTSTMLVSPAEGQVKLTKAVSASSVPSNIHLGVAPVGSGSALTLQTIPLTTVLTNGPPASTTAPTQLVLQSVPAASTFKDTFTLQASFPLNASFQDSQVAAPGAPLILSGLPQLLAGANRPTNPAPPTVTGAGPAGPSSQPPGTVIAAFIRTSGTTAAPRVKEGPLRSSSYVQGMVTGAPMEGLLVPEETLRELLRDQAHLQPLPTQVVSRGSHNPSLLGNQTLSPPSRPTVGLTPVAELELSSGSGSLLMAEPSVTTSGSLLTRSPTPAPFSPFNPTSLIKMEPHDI
The next experiment has as its target ETV1 (Homo sapiens, UniProt P50549 1-477). Summed up:
as §1

The next experiment has as its target T8, ERF (Homo sapiens, UniProt P50548 1-548).
T8 sequence: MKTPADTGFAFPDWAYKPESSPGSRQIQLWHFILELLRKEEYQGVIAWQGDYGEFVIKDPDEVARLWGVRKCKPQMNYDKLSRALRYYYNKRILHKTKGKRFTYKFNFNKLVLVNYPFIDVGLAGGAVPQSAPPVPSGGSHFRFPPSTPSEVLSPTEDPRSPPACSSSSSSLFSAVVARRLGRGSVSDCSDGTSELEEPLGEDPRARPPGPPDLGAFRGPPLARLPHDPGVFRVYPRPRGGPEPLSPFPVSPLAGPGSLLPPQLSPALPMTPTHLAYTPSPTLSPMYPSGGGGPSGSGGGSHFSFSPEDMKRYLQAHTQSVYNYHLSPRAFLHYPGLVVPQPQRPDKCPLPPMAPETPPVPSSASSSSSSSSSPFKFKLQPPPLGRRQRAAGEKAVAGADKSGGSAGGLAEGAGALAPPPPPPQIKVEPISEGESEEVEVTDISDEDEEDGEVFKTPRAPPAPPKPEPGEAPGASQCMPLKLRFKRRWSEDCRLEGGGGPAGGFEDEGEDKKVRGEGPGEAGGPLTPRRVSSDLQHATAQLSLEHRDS
Summed up: as §1

For the next experiment, the target named is T9, ETV3L (Homo sapiens, UniProt Q6ZN32 1-361).
T9 sequence: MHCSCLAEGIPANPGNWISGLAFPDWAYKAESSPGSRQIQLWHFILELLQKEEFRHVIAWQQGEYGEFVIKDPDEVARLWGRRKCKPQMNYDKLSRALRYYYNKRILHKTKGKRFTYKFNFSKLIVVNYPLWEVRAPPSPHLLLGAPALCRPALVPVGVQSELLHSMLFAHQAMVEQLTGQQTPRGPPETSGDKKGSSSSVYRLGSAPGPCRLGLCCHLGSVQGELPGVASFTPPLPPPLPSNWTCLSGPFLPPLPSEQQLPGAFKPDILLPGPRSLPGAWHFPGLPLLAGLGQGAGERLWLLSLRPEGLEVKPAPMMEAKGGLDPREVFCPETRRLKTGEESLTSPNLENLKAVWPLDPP
Summed up: as §1

The target of the next experiment is T10, ETS2 (Homo sapiens, UniProt P15036 1-469).
T10 sequence: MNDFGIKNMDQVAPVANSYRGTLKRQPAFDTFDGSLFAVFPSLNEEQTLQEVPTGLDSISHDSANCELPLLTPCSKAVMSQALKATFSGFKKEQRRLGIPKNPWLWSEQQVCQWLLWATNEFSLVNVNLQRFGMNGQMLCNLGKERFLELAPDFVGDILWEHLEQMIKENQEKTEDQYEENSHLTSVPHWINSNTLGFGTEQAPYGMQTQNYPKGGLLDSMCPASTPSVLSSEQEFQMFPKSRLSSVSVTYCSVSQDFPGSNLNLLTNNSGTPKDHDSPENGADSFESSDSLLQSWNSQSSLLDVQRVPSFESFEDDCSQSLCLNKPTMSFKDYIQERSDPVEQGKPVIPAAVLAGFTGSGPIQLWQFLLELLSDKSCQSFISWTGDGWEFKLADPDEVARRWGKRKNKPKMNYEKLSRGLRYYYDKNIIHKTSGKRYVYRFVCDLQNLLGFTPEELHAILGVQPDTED
Summed up: as §1

A further experiment has as its target T11, SPDEF (Homo sapiens, UniProt O95238 1-335).
T11 sequence: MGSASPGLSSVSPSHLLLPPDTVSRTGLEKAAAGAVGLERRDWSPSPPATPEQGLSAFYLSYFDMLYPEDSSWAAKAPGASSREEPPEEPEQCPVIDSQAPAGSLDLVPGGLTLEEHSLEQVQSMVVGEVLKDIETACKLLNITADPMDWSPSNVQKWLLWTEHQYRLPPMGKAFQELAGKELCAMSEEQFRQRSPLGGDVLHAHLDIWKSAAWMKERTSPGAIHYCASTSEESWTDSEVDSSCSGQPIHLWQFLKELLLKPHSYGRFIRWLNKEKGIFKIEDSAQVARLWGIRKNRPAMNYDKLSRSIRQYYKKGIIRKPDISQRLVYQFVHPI
Summed up: as §1

A further experiment concerns the target T12, ELF5 (Homo sapiens, UniProt Q9UKW6-2 1-255).
T12 sequence: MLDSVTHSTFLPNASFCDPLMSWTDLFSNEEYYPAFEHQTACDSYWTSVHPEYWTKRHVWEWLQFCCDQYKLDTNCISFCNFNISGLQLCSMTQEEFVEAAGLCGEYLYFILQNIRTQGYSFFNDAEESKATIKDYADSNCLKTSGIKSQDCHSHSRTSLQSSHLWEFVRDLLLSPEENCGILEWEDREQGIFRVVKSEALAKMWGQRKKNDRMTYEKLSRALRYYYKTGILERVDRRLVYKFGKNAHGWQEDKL
Summed up: as §1

For another experiment, the target named is T13, ETV3 (Homo sapiens, UniProt P41162-2 1-143).
T13 sequence: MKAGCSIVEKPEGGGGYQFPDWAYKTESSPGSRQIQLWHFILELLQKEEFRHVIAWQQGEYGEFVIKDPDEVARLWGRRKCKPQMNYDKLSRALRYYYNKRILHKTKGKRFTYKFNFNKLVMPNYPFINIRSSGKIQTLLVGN
The essentials:
as §1

A further experiment has as its target ETV6 (Homo sapiens, UniProt P41212 1-452). The essentials:
as §1

Sequence of SPIB (Q01892 whole entry): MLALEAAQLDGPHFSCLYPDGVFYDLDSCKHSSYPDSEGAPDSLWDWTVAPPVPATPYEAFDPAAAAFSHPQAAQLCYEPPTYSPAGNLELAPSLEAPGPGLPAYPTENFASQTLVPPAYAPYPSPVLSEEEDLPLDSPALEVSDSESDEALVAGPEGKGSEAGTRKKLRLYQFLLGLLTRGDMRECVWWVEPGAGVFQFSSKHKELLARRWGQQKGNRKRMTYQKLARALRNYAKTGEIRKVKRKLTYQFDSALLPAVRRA
Sequence of ETV6 (P41212 whole entry): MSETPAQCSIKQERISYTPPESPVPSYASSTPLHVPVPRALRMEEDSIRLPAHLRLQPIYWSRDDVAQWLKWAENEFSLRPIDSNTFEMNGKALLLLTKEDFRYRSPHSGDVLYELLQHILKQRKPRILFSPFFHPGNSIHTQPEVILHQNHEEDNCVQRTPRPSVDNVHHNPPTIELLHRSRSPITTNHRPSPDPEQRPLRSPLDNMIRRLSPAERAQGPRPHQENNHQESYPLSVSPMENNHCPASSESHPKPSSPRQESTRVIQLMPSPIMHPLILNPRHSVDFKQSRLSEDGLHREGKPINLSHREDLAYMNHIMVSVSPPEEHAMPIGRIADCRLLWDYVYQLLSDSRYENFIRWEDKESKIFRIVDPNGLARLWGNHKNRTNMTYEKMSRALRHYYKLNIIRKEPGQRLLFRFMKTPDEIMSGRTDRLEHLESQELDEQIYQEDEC
Sequence of ETV5 (P41161 whole entry): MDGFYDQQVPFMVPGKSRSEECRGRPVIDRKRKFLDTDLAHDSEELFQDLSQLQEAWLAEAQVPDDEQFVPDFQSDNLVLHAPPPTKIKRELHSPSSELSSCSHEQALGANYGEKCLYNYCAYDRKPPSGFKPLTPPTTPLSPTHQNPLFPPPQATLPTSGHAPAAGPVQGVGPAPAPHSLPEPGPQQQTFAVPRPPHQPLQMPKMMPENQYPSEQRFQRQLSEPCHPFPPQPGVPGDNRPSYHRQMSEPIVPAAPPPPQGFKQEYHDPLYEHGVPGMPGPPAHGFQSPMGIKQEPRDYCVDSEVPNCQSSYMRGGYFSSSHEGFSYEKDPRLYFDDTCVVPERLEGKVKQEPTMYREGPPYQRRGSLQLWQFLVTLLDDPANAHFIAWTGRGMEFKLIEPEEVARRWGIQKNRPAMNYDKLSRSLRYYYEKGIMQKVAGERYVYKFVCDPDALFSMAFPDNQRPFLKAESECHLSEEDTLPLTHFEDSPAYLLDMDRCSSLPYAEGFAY
Sequence of ETV1 (P50549 whole entry): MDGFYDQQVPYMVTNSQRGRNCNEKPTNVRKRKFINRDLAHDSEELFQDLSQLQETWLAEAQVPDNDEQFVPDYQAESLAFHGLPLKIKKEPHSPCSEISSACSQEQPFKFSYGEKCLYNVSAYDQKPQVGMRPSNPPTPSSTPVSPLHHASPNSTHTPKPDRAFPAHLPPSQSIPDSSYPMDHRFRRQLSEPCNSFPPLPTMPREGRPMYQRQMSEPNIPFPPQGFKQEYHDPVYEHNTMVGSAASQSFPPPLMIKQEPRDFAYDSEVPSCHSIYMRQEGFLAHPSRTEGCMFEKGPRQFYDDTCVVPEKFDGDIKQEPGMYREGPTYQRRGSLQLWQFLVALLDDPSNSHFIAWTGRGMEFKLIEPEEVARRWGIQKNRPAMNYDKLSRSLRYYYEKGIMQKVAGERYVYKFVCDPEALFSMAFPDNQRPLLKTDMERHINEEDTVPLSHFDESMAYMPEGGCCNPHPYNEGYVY

For the sequence GAAGTC, the binding signal with FLI1 was 1.15 fold enrichment (6-mer frequency, TF over GST control); with ELK1 it was 1.2 fold enrichment (6-mer frequency, TF over GST control); in the experiment with GABPA it was 1.04 fold enrichment (6-mer frequency, TF over GST control); with ERG it was 1.33 fold enrichment (6-mer frequency, TF over GST control); with ELF1, 1.1 fold enrichment (6-mer frequency, TF over GST control); in the experiment with EHF it was 1.13 fold enrichment (6-mer frequency, TF over GST control). Moreover, the binding signal was 1.51 fold enrichment (6-mer frequency, TF over GST control) in the experiment with SPI1; 1.22 fold enrichment (6-mer frequency, TF over GST control) with SPIB; 1.22 fold enrichment (6-mer frequency, TF over GST control) with FEV; 1.17 fold enrichment (6-mer frequency, TF over GST control) with ETV5; 1.23 fold enrichment (6-mer frequency, TF over GST control) in the experiment with SPIC; 1.08 fold enrichment (6-mer frequency, TF over GST control) in the experiment with ELF4. For the same sequence, the binding signal with ETV1 was 1.22 fold enrichment (6-mer frequency, TF over GST control); with ERF, 1.11 fold enrichment (6-mer frequency, TF over GST control); in the experiment with ETV3L, 1.14 fold enrichment (6-mer frequency, TF over GST control); in the experiment with ETS2, 1.19 fold enrichment (6-mer frequency, TF over GST control); in the experiment with SPDEF it was 1.06 fold enrichment (6-mer frequency, TF over GST control); with ELF5, 1.26 fold enrichment (6-mer frequency, TF over GST control). Besides, the binding signal in the experiment with ETV3 was 1.21 fold enrichment (6-mer frequency, TF over GST control); with ETV6 it was 1.22 fold enrichment (6-mer frequency, TF over GST control).
